# Source: PubChem
# AddAB inh: less growth of phage-infected E. coli with AddAB. inhibition, % at 11.9 µM. E. coli expressing H. pylori AddAB, absorbance growth. actives 0.29% (n = 330,000); in the data active means inhibition above about 12%;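 further: 0% = vehicle wells of infected cells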
# E coli growth-1: bacterial growth inhibition, counter-screen for AddAB inhibitors | E. coli V3065 growth, OD600 absorbance, 18 h | inhibition, % at 11.9 µM | actives 0.27% (n = 330,000) | AID 449728;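 active means inhibition above the campaign's mean inhibition across all tested compounds plus 3 SD, cut at about 9.9% in these data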;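 further: uninfected addAB+ strain grown without phage in ampicillin broth; 0% = DMSO wells and 100% = ciprofloxacin 0.95 µg/ml wells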
# E coli growth-2: blocks Escherichia coli growth; OD600, 23 h; stronger effect = lower value; OD600 absorbance (test concentration not listed); actives 0.21% (n = 330,000); AID 1053175;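 active means OD600 absorbance below the run mean of sample wells minus 3.6 SD, in any replicate, cut at about 0.56 in these data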
# phage Ecoli inh: E. coli growth loss with phage present; growth absorbance; inhibition, % at 11.9 µM; actives 0.26% (n = 360,000); AID 651602; in the data active means inhibition above about 11%
# Tat transport: blocks Tat-dependent protein export in E. coli. E. coli MC4100 TorA-mCherry Tat export, fluorescence. inhibition, % at 10 µM. actives 0.036% (n = 340,000). AID 488895;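 active means mean replicate inhibition at least 50% and at least half of replicates individually reaching 50%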;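 further: exported cargo escapes ClpAP degradation while cytoplasmic cargo is degraded and loses fluorescence; 0% = median of neutral control wells and 100% = median of NaSCN control wells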
# AddAB conf: growth loss of T4-infected E. coli expressing H. pylori AddAB, confirmed; shares compounds with AddAB inh; E. coli V3065 expressing H. pylori AddAB, T4 phage, OD; T4 phage with gene 2 nonsense mutations; inhibition, % at 11.9 µM; actives 64% (n = 880);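 active means mean inhibition above a set limit taken from the earlier primary screen, cut at about 13% in these data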;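 further: higher means less bacterial growth since AddAB block lets phage replicate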
# RecBCD counter: counter-screen: growth loss of RecBCD+ E. coli with mutant T4 phage | E. coli V66 + mutant T4 phage, OD growth | actives 73% (n = 880) | shares compounds with AddAB inh | inhibition, % at 11.9 µM;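 active means mean inhibition above the mean of solvent-only control wells plus 3 SD, cut at about 4% in these data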;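 further: optical density read after an 18 h incubation at 37 °C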
# Bact viability: counter-screen for AddAB inhibitors: inhibitors of bacterial viability; shares compounds with AddAB inh; absorbance (AddAB counterscreen); actives 35% (n = 880); inhibition, % at 11.9 µM; in the data active means inhibition above about 25%
# RecBCD conf: growth loss of phage-infected V66 E. coli, RecBCD confirmation screen | shares compounds with phage Ecoli inh | E. coli V66 + T4 2- phage, growth OD | inhibition, % at 11.9 µM | actives 45% (n = 890);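 active means mean inhibition over triplicates exceeding the hit threshold derived in the original primary screen, cut at about 11% in these data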
# Ecoli viability: bacterial viability inhibition counter-screen for RecBCD. E. coli viability, absorbance (OD) growth. actives 29% (n = 890). inhibition, % at 11.9 µM. shares compounds with phage Ecoli inh; in the data active means inhibition above about 20%;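 further: E. coli strain V66 grown with compound alone and no phage infection; 0% = bacteria with DMSO vehicle only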
# AddAB phage OD: growth loss of phage-infected AddAB E. coli, RecBCD counter-screen. shares compounds with phage Ecoli inh. E. coli expressing H. pylori AddAB + T4 phage, OD growth; gene 2 mutant T4, recBCD-deleted host. inhibition, % at 11.9 µM. actives 45% (n = 890). AID 651984;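 active means mean inhibition above the solvent-only control wells' mean plus 3 SD, cut at about 22% in these data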;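 further: higher means less bacterial growth from phage killing when AddAB is blocked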
# Active calls of the source: *; / = not tested or not shown; + = active, no number; ! = repeats disagree. Shown are actives, neighbours in structure and some others; about 0.5% of the full set was active somewhere.
SMILES,AddAB inh,E coli growth-1,E coli growth-2,phage Ecoli inh,Tat transport,RecBCD conf,Ecoli viability,AddAB phage OD,others
O=C1C=CC(=O)C2C1C1(Cl)C(Cl)=C(Cl)C2(Cl)C1(Cl)Cl (centres undefined),/,/,0.51*,6,-7,/,/,/,
Cc1ccc(C[n+]2c(-c3ccc(C)cc3)cc(-c3ccc(C)cc3)cc2-c2ccc(C)cc2)cc1,16*,25*,0.41*,/,-3,/,/,/,AddAB conf=55*;RecBCD counter=12*;Bact viability=13
O=[N+]([O-])c1ccc(N2CCOCC2)c2c1no[n+]2[O-],/,/,/,17*,/,11,13,98*,
COC(=O)C1=C(c2cc3ccccc3s2)CC2CCC1N2C(=O)N1CCC(O)CC1 (centres undefined),/,/,0.73,/,/,/,/,/,
CNS(=O)(=O)c1ccc(N=Cc2c(O)n(-c3ccc(C)cc3)c(=O)[nH]c2=O)cc1,1,1,0.7,0,-7,/,/,/,
CCOC(=O)[C@]12Cc3cc(OC)ccc3C1N(Cc1ccccc1)C(=O)c1cc(F)c(F)cc12 (some centres undefined),/,/,0.7,/,/,/,/,/,
CN(C)C(=S)SSC(=S)N(C)C,0,-1,0.49*,5,12,/,/,/,
COC(=O)C1=COC(C)C2CN3CC[C@]4(C(=O)Nc5ccccc54)C3CC12 (some centres undefined),/,/,0.71,/,/,/,/,/,
O=c1c2ccccc2nc(/C=C/c2ccc([N+](=O)[O-])o2)n1-c1ccc(O)cc1,/,/,0.67,12*,-4,6,9,40*,
COC(=O)C1=C(c2ccc(-c3ccccc3)c(F)c2)CC2CCC1N2C(=O)NCc1cc(C)oc1C(F)(F)F (centres undefined),/,/,0.71,/,/,/,/,/,
C=CCN1CC[C@@]2(C)c3cc(O)ccc3CC1C2C (some centres undefined),/,/,0.72,/,/,/,/,/,
Clc1ccc(C(c2ccc(Cl)cc2)n2cc[n+](CC(OCc3ccc(Cl)cc3Cl)c3ccc(Cl)cc3Cl)c2)cc1 (centres undefined),0,5,0.094*,7,15,/,/,/,
Oc1ccc(Cl)c(Cl)c1Cl,0,-1,0.52*,3,-3,/,/,/,
O=[N+]([O-])c1oc2ccc3ccccc3c2c1CCO,/,/,/,100*,-8,104*,105*,103*,
C#C[C@]1(O)CCC2C3CCC4=CC(=O)CC[C@]4(C)C3CC[C@@]21C (some centres undefined),/,/,0.7,/,/,/,/,/,
O=[N+]([O-])c1ccc(N2CCOCC2)c2cccnc12,2,2,0.69,4,-2,/,/,/,
COC(=O)c1c2[n+](cc3cc(OC)c(OC)cc13)CCc1cc(OC)c(OC)cc1-2,0,0,0.67,16*,-2,-5,-5,-2,
